Dicer processing: blocks human Dicer maturation of pre-miR-21; hit rate 6% among 47,000; cat-ELCCA pre-miR-21 Dicer processing, chemiluminescence; stronger effect = higher value; Q9UPY3; z-score at 25 µM; AID 1347074; in the data active means z-score above about 3, passing the limit was not always enough;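 further: plate controls were vehicle for no effect and no enzyme for full effect; higher signal means more uncleaved substrate so more Dicer inhibition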
Numbers without * were called inactive. Many of the other results were omitted from the sample, so hits are more common in it than they were.

SMILES	Dicer processing
COc1ccc(-n2ncc(C(=O)NCc3c(Cl)cccc3Sc3ccc(Cl)cc3)c2C)cc1	-1.4
Cc1cc2n(n1)C(c1ccsc1)Nc1ccccc1-2 (stereo unspecified)	0.04
C=CCSC1=C(C#N)C(c2ccc(O)cc2)CC(=O)N1 (stereo unspecified)	1.08
Fc1ccc(Cc2cn3cc(-c4ccc(F)cc4)nc3s2)cc1	3.94*
Brc1ccc(C2=CSc3ccccc3N2)cc1	-3.81
CCOc1ccc(N2CC(O)=C(c3nc4ccccc4c(=O)[nH]3)C2=N)cc1	1.12
CCCCCCSc1nnc2c(n1)OC(C)N(C(C)=O)c1ccccc1-2 (stereo unspecified)	0.75
CC(c1ccccc1)n1c(C2CC(=O)N(c3ccccc3)C2)nc2ccccc21 (stereo unspecified)	4.67*
COc1cc2nc(C(C)(C)C)oc(=O)c2cc1OC	4.12*
O=S(=O)(Nc1nc2ccccc2nc1Nc1ccc(Cl)cc1)c1ccccc1	0.86
C=CCN1C(=O)C2(/C(=C(/O)c3ccc(OC)cc3)C(=O)C(=O)N2CCOC)c2ccccc21 (stereo unspecified)	1.29
c1ccc2c(-c3csc(-c4ccc(-c5ccno5)s4)n3)csc2c1	-1.43
Nc1ccc(-c2nnc(Nc3ccccc3C(F)(F)F)s2)cc1	3.6*
Cc1ccc(C2CC(=O)C3=C(C2)Nc2ccccc2NC3c2ccc3c(c2)OCO3)cc1 (stereo unspecified)	-1.12
Cc1occc1-c1nnc(SCCC(=O)O)o1	1.42
Cc1cc(OC(=O)c2c(-c3ccccc3)noc2C)n(-c2ccccc2)n1	-2.18
CN(/C=C/c1nnnn1-c1ccccc1)CCN(C)/C=C/c1nnnn1-c1ccccc1	0.34
Cc1cc(NC(=O)CC(C)(C)CC(=O)O)n(C)n1	-0.79
COc1ccc2ccccc2c1Br	-1.28
Cc1nc(C(F)(F)F)ccc1C(=O)N1CCN(C(c2ccccc2)c2ccccc2)CC1	2.22
CS(=NC(=O)c1cccc(Cl)c1)c1ccc(OC(=O)c2ccc(Cl)cc2)cc1 (stereo unspecified)	-1.22
CCOC(=O)C(=O)N1c2ccccc2Sc2ccccc21	9.82
CC(C)C(=O)N(c1ccc2oc(=O)sc2c1)S(=O)(=O)c1cccs1	0.37
CCOC(=O)NN1C(=O)c2cccc3cccc(c23)C1=O	-0.31
CC(NC(=S)Nc1ccc(Oc2ccc(Cl)cc2)cc1)c1ccccc1 (stereo unspecified)	3.89*
SMILES	Dicer processing
Cc1cc(C)c(C)c(C(=O)/C=C/C(=O)O)c1C	0.97
Cc1ccc(OCC(O)NNC(=O)OC(C)(C)C)cc1C (stereo unspecified)	-0.1
O=C(Nc1ncccn1)c1ccc(Cl)cc1	-0.85
CCc1c(C)nc(N2CCOCC2)[nH]c1=O	-0.93
CN(C)CCC(=O)c1ccc(C(C)(C)C)cc1	-1.48
COc1nccc(C(F)(F)F)c1C(=O)NCc1c(Cl)cc(Cl)cc1Cl	-0.34
COc1ccccc1NC(=O)Nc1cc(C)nn1C	-1.71
CN(C)/C=C/C(=O)c1cccc(C#N)c1	-0.24
OCc1nc2ccccc2n1Cc1ccccc1Cl	-0.29
COc1ccc2c(c1)-c1nc(NC(=O)c3ccco3)sc1CC2	5.03*
CN(C)CCN1CNc2c(c(=O)n(C)c(=O)n2C)C1	3.49*
Cc1ccc(Sc2ccc(/C=C3/SC(=S)NC3=O)cc2[N+](=O)[O-])cc1	4.6*
COc1ccccc1N1CCN(C(=O)C(C)Nc2ccccn2)CC1 (stereo unspecified)	-0.48
CSC1=C(C#N)C(c2ccc(C)cc2)CC(=O)N1 (stereo unspecified)	-0.35
CC(=O)Nc1cc2cc(NS(=O)(=O)c3ccc(Cl)cc3)ccc2oc1=O	-0.32
Cc1c(S(=O)(=O)Nc2ccccc2Cl)sc2ccc(Cl)cc12	4.63*
CC(c1ccccc1)N1CNc2c(c(=O)n(C)c(=O)n2C)C1 (stereo unspecified)	0.51
CCCc1cnc(N2CCN(S(C)(=O)=O)CC2)nc1	3.49*
CC1=NN(c2ccc(C)cc2)C(=O)/C1=C/N(C)C	-7.56
Cc1n[nH]c(=O)nc1NCCCN(C)C	-1.37
CC(=O)NC(=O)/C(C#N)=C/NCc1cccs1	0.76
S=C(NN=C1CCCCCC1)Nc1ccccc1	2.64
Nc1ncn(C(=O)c2ccccc2)n1	4.55*
CSc1nc2ccccc2c(=O)n1CCc1ccccc1	-0.42
C#CCOC(=O)Nc1ccc(Oc2ccc(Cl)cc2)nc1	2.09
SMILES	Dicer processing
Cc1csc(Cn2nc(CC(=O)N/N=C/c3ccccc3)c3ccccc3c2=O)n1	-0.36
CC12N=NCC1C(=O)N(c1ccccc1Cl)C2=O (stereo unspecified)	0.47
COC(=O)/C=C1/NCC(OC(=O)c2ccc(C(C)(C)C)cc2)CNC1=O (stereo unspecified)	4.36*
C#CCOc1ccc(Cl)cc1C1C2=C(CCCC2=O)NC2=C1C(=O)CCC2	0.93
CC1(C)CC(=O)C2=C(C1)c1c(ccc3ccccc13)NC2c1ccccc1 (stereo unspecified)	2.97
COc1ccc2c(c1)NC(c1ccc(F)cc1)c1cccn1-2 (stereo unspecified)	-1.53
COC(=O)c1c(NC(=O)c2cc(OC)cc(OC)c2)sc2c1CCC2	0.77
CC(C)(C)C(=O)NC(=O)Nc1cc(C(F)(F)F)ccc1Cl	4.07*
NC1=NC(c2ccccc2O)n2c(nc3ccccc32)N1 (stereo unspecified)	3.56*
CC(=O)c1sc2scc(C)c2c1C	2.17
Cc1ccc(CNc2oc(COc3ccc(F)cc3)nc2C#N)cc1	-7.99
Clc1ccc(CN2CCN(C3CCCC3)CC2)cc1	1.06
COc1ccc(C(=O)Cn2c3ccccc3n3nc(-c4ccco4)nc23)cc1	1.45
COCc1cc(=O)[nH]c(/N=C(\N)Nc2ccccc2OC)n1	1.42
CCOC(=O)c1cc(C)ccc1NC(=S)Nc1cccc(Cl)c1	-5.33
CC(=O)Nc1ccc(S(=O)(=O)Nc2ccccc2N2CCOCC2)cc1Cl	2.23
COc1cccc(OC)c1C(=O)Oc1ccc2c(=O)c(Oc3ccccc3Br)coc2c1	2.48
O=C(CCc1nc2ccccc2[nH]c1=O)OCc1ccc(Br)cc1	1.56
COC(=O)c1c(NC(=O)c2c(OC)cccc2OC)sc2c1CCC2	1.48
CCOc1ccc(NC(=S)NC(c2ccccc2)c2ccccc2)cc1	-0.48
